# Measured values taken from the antibiotic and cytotoxicity screens of Wong et al. (2023).
# The campaign covered roughly 39,000 compounds. About 3,300 (8.5%) were called active. The full list was thinned out, with actives kept by preference.
# System: HepG2
# Assay: cytotoxicity call (relative viability < 0.9)
# Settings: 10 µM
row,SMILES,cytotoxicity call
1,COc1ccccc1C(=O)Nc1ccc2c(c1)C(=O)N(C)[C@@H]1CC[C@@H](CC(=O)NCCc3ccncc3)O[C@H]1CO2,inactive
2,C[C@@H]1CN([C@@H](C)CO)C(=O)c2cc(NC(=O)Nc3ccc4c(c3)OCO4)ccc2O[C@H]1CN(C)Cc1ccc(C(F)(F)F)cc1,inactive
3,COc1ccccc1S(=O)(=O)N[C@H]1CC[C@@H](CCNC(=O)C2CC2)O[C@H]1CO,inactive
4,C/C=C(/C)C(=O)O[C@@H]1[C@H](OC(C)=O)[C@]2(CO)[C@H](O)C[C@]3(C)C(=CC[C@H]4[C@@]5(C)CC[C@H](O[C@@H]6O[C@H](C(=O)O)[C@@H](O[C@@H]7O[C@H](CO)[C@@H](O)[C@H](O)[C@H]7O)[C@H](O)[C@H]6O[C@@H]6O[C@H](CO)[C@@H](O)[C@H](O)[C@H]6O)[C@](C)(CO)[C@@H]5CC[C@]43C)[C@@H]2CC1(C)C,inactive
5,Cc1ccc(S(=O)(=O)Nc2ccc3c(c2)C(=O)N([C@H](C)CO)C[C@@H](C)[C@@H](CN(C)S(=O)(=O)c2ccc(C)cc2)OCCCC[C@@H](C)O3)cc1,inactive
6,Cc1noc(C)c1NC(=O)Nc1ccc2c(c1)CC(=O)N([C@H](C)CO)C[C@@H](C)[C@H](CN(C)Cc1ccc(-c3ccccc3)cc1)O2,inactive
7,COc1ccc(S(=O)(=O)N(C)C[C@@H]2Oc3ccc(NS(=O)(=O)c4c(C)noc4C)cc3CC(=O)N([C@@H](C)CO)C[C@H]2C)cc1,inactive
8,Cc1ccccc1-c1ccc2c(c1)O[C@H](CN(C)C(=O)Nc1ccc(C(F)(F)F)cc1)[C@H](C)CN([C@@H](C)CO)S2(=O)=O,active
9,C[C@@H]1CN([C@@H](C)CO)S(=O)(=O)c2ccc(C#Cc3ccccc3)cc2O[C@@H]1CN(C)C(=O)c1ccccn1,inactive
10,COc1ccc(NC(=O)Nc2ccc3c(c2)C(=O)N([C@H](C)CO)C[C@@H](C)[C@H](CN(C)CC2CC2)OCCCC[C@H](C)O3)cc1,inactive
11,C[C@@H]1CN([C@H](C)CO)C(=O)Cc2cc(NC(=O)Cn3cnnn3)ccc2O[C@H]1CN(C)Cc1ccc(Cl)c(Cl)c1,inactive
12,COc1ccc(S(=O)(=O)N(C)C[C@@H]2OCCCC[C@@H](C)Oc3ccc(NC(=O)CCC(F)(F)F)cc3C(=O)N([C@H](C)CO)C[C@H]2C)cc1,inactive
13,C[C@H](CO)N1C[C@H](C)[C@@H](CN(C)Cc2ccc3c(c2)OCO3)Oc2ccc(NC(=O)Nc3ccc(C(F)(F)F)cc3)cc2C1=O,active
14,C[C@@H]1CCCCO[C@H](CN(C)S(=O)(=O)c2cccs2)[C@H](C)CN([C@H](C)CO)C(=O)c2cc(NC(=O)c3ccccc3)ccc2O1,inactive
15,C[C@H](CO)N1C[C@H](C)[C@H](CN(C)Cc2ccccc2F)Oc2cc(C#CC3CC3)ccc2S1(=O)=O,inactive
16,C[C@@H]1CCCCO[C@H](CN(C)C(=O)Nc2cccc3ccccc23)[C@H](C)CN([C@@H](C)CO)C(=O)c2cc(NC(=O)CCC(F)(F)F)ccc2O1,inactive
17,C[C@H](CO)N1C[C@H](C)[C@@H](CN(C)Cc2ccc(Oc3ccccc3)cc2)Oc2c(NC(=O)C3CCCCC3)cccc2C1=O,active
18,O=C1N[C@H](Cc2c[nH]c3ccccc23)COC(=O)[C@H](Cc2ccc(F)cc2)CC=CC[C@@H]1CC(=O)N(CCO)Cc1ccccc1,inactive
19,O=c1ccn(C2OC(CO)C(O)C2O)c(=O)[nH]1 (configuration not stated),inactive
20,COc1ccccc1CNC(=O)C[C@@H]1C[C@H]2c3cc(NC(=O)C4CCOCC4)ccc3O[C@H]2[C@H](CO)O1,inactive
21,O=C(C[C@H]1C[C@@H]2c3cc(NC(=O)NC4CCCC4)ccc3O[C@@H]2[C@H](CO)O1)NCc1ccc(Oc2ccccc2)cc1,active

row,SMILES,cytotoxicity call
1,COCC(=O)N(C)C[C@H]1Oc2cc(C#Cc3ccccc3)ccc2S(=O)(=O)N([C@H](C)CO)C[C@H]1C,inactive
2,C[C@H]1CCCCO[C@H](CN(C)C(=O)Nc2ccc(F)cc2)[C@@H](C)CN([C@@H](C)CO)C(=O)c2cc(NC(=O)c3ccncc3)ccc2O1,inactive
3,C[C@H]1CN([C@@H](C)CO)C(=O)Cc2cc(NC(=O)Nc3cccc4ccccc34)ccc2O[C@H]1CN(C)Cc1ccncc1,inactive
4,C[C@@H]1CN([C@H](C)CO)C(=O)c2cc(NC(=O)Cn3cnnn3)ccc2O[C@H]1CN(C)C(=O)Nc1cccc2ccccc12,active
5,C[C@H](C(=O)N(C)C[C@@H]1OCc2ccccc2-c2c(n(C)c3ccccc23)C(=O)N([C@@H](C)CO)C[C@@H]1C)c1ccccc1,inactive
6,COc1cccc(NC(=O)N[C@H]2CC[C@@H](CC(=O)N3CCOCC3)O[C@@H]2CO)c1,inactive
7,C[C@H]1COC(=O)[C@@H](Cc2ccc(F)cc2)CC=CC[C@@H](CC(=O)N[C@H](CO)Cc2ccccc2)C(=O)N1,inactive
8,Cc1ccc(S(=O)(=O)Nc2ccc3c(c2)C(=O)N([C@H](C)CO)C[C@H](C)[C@H](CN(C)C(=O)Cc2ccccc2)OCCCC[C@H](C)O3)cc1,inactive
9,C[C@H](CO)N1C[C@H](C)[C@H](CN(C)Cc2ccc(C(F)(F)F)cc2)Oc2ccc(NS(C)(=O)=O)cc2CC1=O,inactive
10,COc1ccc(S(=O)(=O)N(C)C[C@H]2Oc3ccc(NS(=O)(=O)c4ccccc4)cc3C(=O)N([C@H](C)CO)C[C@@H]2C)cc1,inactive
11,COc1ccc(S(=O)(=O)Nc2cccc3c2O[C@H](CN(C)C(=O)Nc2cccc4ccccc24)[C@H](C)CN([C@H](C)CO)C3=O)cc1,inactive
12,Cc1noc(C)c1S(=O)(=O)Nc1ccc2c(c1)C(=O)N([C@H](C)CO)C[C@H](C)[C@@H](CN(C)Cc1ccc3c(c1)OCO3)O2,inactive
13,C[C@@H]1CN([C@H](C)CO)C(=O)c2cc(NC(=O)c3ccccc3)ccc2O[C@@H](C)CCCCO[C@H]1CN(C)C(=O)Nc1ccc(C(F)(F)F)cc1,inactive
14,CSC[C@H]1O[C@H](n2ccc3c(N)ncnc32)[C@@H](O)[C@H]1O,inactive
15,CO[C@@H]1CN(C)C(=O)c2ccc(NC(=O)c3ccccc3)cc2OC[C@H](C)N(C(=O)CN(C)C)C[C@@H]1C,inactive
16,C[C@@H]1CN([C@@H](C)CO)C(=O)c2cc(NC(=O)Nc3ccc(C(F)(F)F)cc3)ccc2O[C@@H]1CN(C)Cc1ccc(C(=O)Nc2ccccc2N)cc1,active
17,C[N+](C)(C)CCCC[C@@H]1NC(=O)[C@H]2C[C@@H](C(=O)NCc3ccc(F)cc3)[C@@H](c3ccc(O)cc3)N2C1=O,inactive
18,C[C@@H]1CN([C@H](C)CO)S(=O)(=O)c2ccc(C#CC3(O)CCCC3)cc2O[C@@H]1CN(C)C(=O)Nc1ccccc1,active
19,C[C@@H]1CN([C@@H](C)CO)C(=O)Cc2cc(NS(C)(=O)=O)ccc2O[C@H]1CN(C)S(=O)(=O)c1cn(C)cn1,inactive
20,C[C@H](CO)N1C[C@H](C)[C@H](CN(C)C(=O)Nc2ccc(C(F)(F)F)cc2)OCc2cnnn2CCCC1=O,active
21,C[C@@H]1CCCCO[C@H](CN(C)Cc2ccc(C(F)(F)F)cc2)[C@@H](C)CN([C@@H](C)CO)C(=O)c2cc(N(C)C)ccc2O1,inactive

row,SMILES,cytotoxicity call
1,COc1ccnc(N)c1,inactive
2,CC(C)(C)NC[C@@]1(CO)SC(N)=NC1=O,inactive
3,COc1ccc(-c2oc3cc(O[C@H]4O[C@H](CO)[C@@H](O)[C@H](O)[C@H]4O)c(OC)c(O)c3c(=O)c2OC)cc1O,inactive
4,C[C@H]1CN([C@@H](C)CO)C(=O)c2cc(NC(=O)CCC(F)(F)F)ccc2O[C@H]1CN(C)Cc1ccc(Oc2ccccc2)cc1,active
5,O=c1cn[nH]c(Nc2ccccc2)n1,inactive
6,C[C@@H](NC(=O)C[C@@H]1CC[C@@H](NC(=O)CN2CCOCC2)[C@@H](CO)O1)c1ccccc1,inactive
7,COc1ccc(NC(=O)Nc2ccc3c(c2)C(=O)N([C@H](C)CO)C[C@H](C)[C@@H](CN(C)Cc2ccc(-c4ccccc4)cc2)O3)cc1,inactive
8,CC(C)NCC(O)c1ccc2ccccc2c1.Cl (configuration not stated),inactive
9,C[C@@H]1CN([C@@H](C)CO)S(=O)(=O)c2ccc(C#CC3CC3)cc2O[C@H]1CN(C)Cc1ccccc1F,inactive
10,O=C(C[C@H]1CC[C@@H]2[C@H](COC[C@@H](O)CN2CC2CCOCC2)O1)N1CCOCC1,inactive
11,C[C@H]1CCCCO[C@H](CN(C)C(=O)C2CCCCC2)[C@@H](C)CN([C@@H](C)CO)C(=O)c2cc(NC(=O)NC3CCCCC3)ccc2O1,inactive
12,C[C@@H]1CN([C@@H](C)CO)C(=O)c2cc(NC(=O)Nc3ccc(C(F)(F)F)cc3)ccc2O[C@@H]1CN(C)S(C)(=O)=O,inactive
13,C[C@@H]1CN([C@H](C)CO)C(=O)c2cc(NC(=O)Nc3ccc4c(c3)OCO4)ccc2O[C@H]1CN(C)Cc1ccc(Oc2ccccc2)cc1,inactive
14,C[C@@H]1CCCCO[C@@H](CN(C)CC2CCCCC2)[C@@H](C)CN([C@@H](C)CO)C(=O)c2cc(NC(=O)C3CCCCC3)ccc2O1,active
15,C[C@H](CO)N1C[C@H](C)[C@H](CN(C)Cc2ccc(Oc3ccccc3)cc2)Oc2ccc(NS(=O)(=O)c3ccc(Cl)cc3)cc2C1=O,inactive
16,O=C(C[C@@H]1C=C[C@@H](NC(=O)CN2CCOCC2)[C@@H](CO)O1)NCCc1ccccc1,inactive
17,CC[C@H]1OC(=O)[C@H](C)[C@@H](O[C@H]2C[C@@](C)(OC)[C@@H](O)[C@H](C)O2)[C@H](C)[C@@H](O[C@@H]2O[C@H](C)C[C@H](N(C)C)[C@H]2O)[C@](C)(OC)C[C@@H](C)C(=O)[C@H](C)[C@@H](O)[C@]1(C)O,inactive
18,C[C@@H]1CN([C@@H](C)CO)C(=O)c2cc(NC(=O)Cc3ccccc3)ccc2O[C@@H]1CN(C)Cc1ccc(-c2ccccc2)cc1,active
19,NC(Cc1ccc(O)c(O)c1)C(=O)O (configuration not stated),active
20,COc1ccc(NC(=O)O[C@H]2[C@@H]3OC(=O)[C@@H](Cc4ccc5ccccc5c4)C/C=C/C[C@H](Cc4ccc5ccccc5c4)C(=O)O[C@H]3[C@@H](OC)O[C@@H]2CO)cc1,active
